Screens (PubChem)
CYP2C19 activ – cytochrome P450 2C19 (human) activation; P33261; recombinant CYP2C19, luciferin-H EGE luminescence; active compounds read high; 0 = fully inhibited enzyme, 1 = untreated enzyme; activation factor at 5 µM; 96,000 tested, under 10 active; AID 1025;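 active means activation factor of at least 2 at 5 µM in the primary screen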;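 further: 0 = wells with 2.5 mM tranylcypromine and 1 = vehicle-only wells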
CYP2C9 inh – blocks human cytochrome P450 2C9 | P11712 | CYP2C9 Supersomes, luciferin-H conversion, luminescence | inhibition, % at 5 µM | actives 20% (n = 96,000);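 active means blocking of liver enzyme CYP2C9 beyond about 50% at 5 µM, limit read from the data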
Target sequence (P11712 whole entry, looked up): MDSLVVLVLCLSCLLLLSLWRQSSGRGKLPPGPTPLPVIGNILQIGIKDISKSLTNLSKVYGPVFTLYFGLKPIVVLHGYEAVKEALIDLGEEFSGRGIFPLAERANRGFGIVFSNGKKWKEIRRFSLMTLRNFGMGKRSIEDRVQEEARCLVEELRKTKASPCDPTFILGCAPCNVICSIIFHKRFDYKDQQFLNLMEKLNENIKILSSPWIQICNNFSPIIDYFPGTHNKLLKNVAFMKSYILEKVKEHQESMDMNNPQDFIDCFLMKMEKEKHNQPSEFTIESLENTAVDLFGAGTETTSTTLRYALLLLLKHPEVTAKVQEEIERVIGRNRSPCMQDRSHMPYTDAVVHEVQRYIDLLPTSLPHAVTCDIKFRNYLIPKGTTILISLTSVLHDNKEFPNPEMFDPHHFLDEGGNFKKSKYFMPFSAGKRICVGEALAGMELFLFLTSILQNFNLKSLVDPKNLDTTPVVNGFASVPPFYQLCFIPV
Pyk2 oligo antag – antagonists of human Pyk2 oligomerization. Q14289. Q293 cells, Pyk2 FERM NanoBiT luminescence; active compounds read low. z-score (the deposit names both 25 µM and 10 µM). actives 0.83% (n = 99,000). AID 1347419;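 active means Z-score of -3 or lower, scaled per plate to the spread of control and sample wells; inactive means z-score above -3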;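 further: negative z-score means lost luminescence so less FERM oligomerization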
CYP2C9 act – increases human cytochrome P450 2C9 activity | actives 1.4% (n = 96,000) | activation factor at 5 µM | AID 1024 | P11712 | recombinant CYP2C9, luciferin-H conversion, luminescence; active compounds read high; factor 1 = untreated enzyme, 0 = blocked;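 active means activation factor of 2 or more for CYP2C9 at a 5 µM dose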;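 further: 0 = sulfaphenazole-blocked wells and 1 = vehicle-only wells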
CYP2C19 inh – inhibitors of human CYP2C19 | CYP2C19 Supersomes, luciferin-H EGE luminescence, 30 min | inhibition, % at 5 µM | actives 21% (n = 96,000);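 active means CYP2C19 inhibition above a set limit at 5 µM in the primary screen, cut at about 50% in these data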;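 further: plate controls were negative control wells for no effect and 2.5 mM tranylcypromine positive control for full effect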
* hit, by the source's call; x = not tested or not shown. The list is not random: actives were taken first. Their share in the collection is about 28%.

SMILES	CYP2C19 activ	CYP2C9 inh	Pyk2 oligo antag	CYP2C9 act	CYP2C19 inh
COc1ccc(CNn2c(C)nc3ccccc3c2=O)cc1	0	42	-1.2	0.6	96*
COc1ccc(N(CC(=O)Nc2cccc(OC)c2)S(=O)(=O)c2c(C)nn(C)c2C)cc1	0.3	83*	-0.99	0.2	75*
COc1ccccc1N1CCN(C2CCN(S(=O)(=O)c3ccc4ccccc4c3)CC2)CC1	0.8	-40	0.12	1.4	15
CSc1nc(C)cc(OCC#N)n1	0.9	-23	1.4	1.2	12
Cc1ccc(-c2csc3nc(C)n(N)c(=O)c23)o1	0.8	20	0.82	0.8	17
COc1ccc(S(=O)(=O)NCc2ccccc2Cl)cc1OC	0	-131	-0.63	2.3*	95*
CCCC(=O)Nc1ccc(-c2nc3cc(C)c(C)cc3o2)cc1	0.9	-8	0.01	1.1	9
Cc1nc(S(=O)(=O)c2cccc(Cl)c2)nc2c1CCC2	0.9	-173	0.95	2.7*	10
Cc1cccc(C)c1NC(=O)CSc1nnc(NC(=O)CN2CCOCC2)s1	0.8	1	1.2	1	20
COC(=O)c1ccc(CSc2nnc(-c3ccncc3)n2Cc2ccccc2)o1	0.1	74*	-1.1	0.3	87*
O=C(CSc1nnc(-c2ccco2)o1)NC1CCCCC1	0.4	10	-0.08	0.9	55*
Cc1ccc(N(CC(O)Cn2c3ccccc3c3ccccc32)S(C)(=O)=O)c(C)c1 (stereo unspecified)	0.9	6	-0.48	0.9	8
COC(=O)CCN(C(=O)C1C2CC3CC(C2)CC1C3)c1ccccn1 (stereo unspecified)	1.1	5	-0.88	0.9	-10
Oc1cccc(C(=S)N2CCN(Cc3ccccc3)CC2)c1	0	68*	-0.7	0.3	100*
COc1cc2c(cc1OC)C(COc1ccc(F)cc1)N(C(=O)c1ccco1)CC2 (stereo unspecified)	0.1	76*	-1.2	0.2	86*
O=C(O)CCC(=O)N1CCN(c2cccc(Cl)c2)CC1	0.9	-24	0.41	1.2	6
N#CCCn1nc(-c2ccccc2)cc1-n1c(C(F)(F)F)nc2ccccc21	0.1	96*	-0.7	0	87*
CCOc1ccc(C(=O)N2CCC(C(=O)c3ccc4c(c3)OCCO4)CC2)cc1	0.2	55*	-2.6	0.4	85*
Clc1ccc(-n2nnnc2-c2ccccc2)cc1	0	61*	-0.05	0.4	98*
Cc1ccc(C(=O)Nc2c(C(=O)NCc3ccco3)cnn2-c2ccccc2)cc1	0.6	56*	0.75	0.4	38
Cc1nc(NCc2ccco2)c2oc3ccccc3c2n1	0.2	63*	-0.05	0.4	77*
OC(Cn1cccn1)c1ccccc1 (stereo unspecified)	1.1	-10	1.2	1.1	-11
O=C(CSc1ncn(-c2ccccc2)n1)Nc1nccs1	0.4	21	-0.07	0.8	56*
C/C=C/CSc1nc2c(c(=O)[nH]c(=O)n2C)n1Cc1ccc(C)cc1	1.1	-3	x	1	-14
CSc1nnc(NC(=O)c2cc3ccccc3oc2=O)s1	1	5	x	0.9	2
SMILES	CYP2C19 activ	CYP2C9 inh	Pyk2 oligo antag	CYP2C9 act	CYP2C19 inh
Cc1cc(C)c(C#N)c(Oc2ccc(O)cc2)n1	0.7	65*	x	0.4	26
COc1ccc(Cl)cc1-n1c(=S)sc2c(=O)[nH]c(SCC(=O)NCC3CCCO3)nc21 (stereo unspecified)	1	53*	2.4	0.5	3
COc1ccc(-n2nc3c(c2NC(=O)C24CC5CC(CC(C5)C2)C4)CS(=O)C3)cc1 (stereo unspecified)	1.1	-144	x	2.4*	-15
COc1ccc(O)c(/C=N/c2sc(C)c(C)c2C#N)c1	0.9	-2	0.26	1	15
O=C(NCCN1CCN(c2ccccc2)CC1)c1cccc(Br)c1	0.5	45	0.33	0.6	53*
COc1cc(CSc2nnnn2-c2ccc(C)cc2)cc(OC)c1OC	0.7	64*	-1.9	0.4	34
Nc1nc(Nc2ccccc2Br)nc(C(F)(F)F)n1	0.5	54*	x	0.5	46
C=CCn1c(SCc2nc3sc4c(c3c(=O)[nH]2)CCCC4)nc2ccccc2c1=O	x	x	-0.38	x	x
CCC(C)N1CCCCC1C(=O)Nc1c(C)cc(C)cc1C (stereo unspecified)	x	x	0.64	x	x
CCOC(=O)c1ccc(NC(=O)CNC(=O)C23CC4CC(CC(C4)C2)C3)cc1	0.9	12	-0.16	0.9	6
O=C(O)CSCC(=O)NCc1ccccc1	1	-11	0.62	1.1	2
CCOc1ccc(Nc2nc(Cc3nnc(SCC(=O)NCc4ccco4)n3CC)cs2)cc1	0.7	55*	0.27	0.4	35
COC(=O)c1cccc(NC(=O)CCSc2ccc(Cl)cc2)c1C	0.6	21	1.6	0.8	45
Cc1cc(C#N)c(C)n1-c1cc(S(=O)(=O)N2CCOCC2)ccc1N1CCCC1	0.7	73*	-1.6	0.3	33
O=C(c1cccs1)N1CCN(S(=O)(=O)Cc2ccccc2)CC1	x	x	-0.25	x	x
Cc1ccc(NC(=O)CSC2=C(C#N)C(c3ccco3)C3=C(CCCC3=O)N2)cc1 (stereo unspecified)	0.8	43	-1.3	0.6	18
O=C(NCc1cccc(Cl)c1)c1cccnc1	0.8	17	0.74	0.8	24
Cc1ccc(S(=O)(=O)NC(CC(=O)O)c2ccccc2)cc1 (stereo unspecified)	1.1	10	0.37	0.9	-9
COc1ccc(-c2cc(C(F)F)n3ncc(C(=O)N4CCSCC4)c3n2)cc1	0.6	76*	0.14	0.2	40
CCOc1cccc(NC(=O)C(Cc2cccs2)c2nn[nH]n2)c1 (stereo unspecified)	1	18	1.1	0.8	-4
CCSc1ccccc1C(=O)N1CCN(Cc2ccc3c(c2)OCO3)CC1	0.9	3	0.42	1	12
CC(NC(=O)c1cc2ccccc2o1)c1cccs1 (stereo unspecified)	0.2	69*	-0.28	0.3	82*
COc1ccc(-n2c(C)c(C(C)=O)c(C(C)=O)c2C)cc1	0.7	0	0.19	1	27
CCOC(=O)c1sc2nccc(N(C)C)c2c1N=CNOCc1c(F)cccc1Cl	0.2	92*	0.36	0.1	77*
Cn1c(=NC(=O)CSCC(=O)N2CCCC2)sc2ccccc21	0.7	-10	2.5	1.1	27
COc1cc(S(=O)(=O)Nc2c(C)cc(C)cc2C)ccc1Cl	0.6	14	-1.4	0.9	44
CC(=O)Nc1ccc(S(=O)(=O)N2CCCCC2c2cccnc2)cc1 (stereo unspecified)	0.8	17	-0.94	0.8	16
Cc1ccc(CNS(=O)(=O)c2ccc(C(C)(C)C)cc2)n1C	0.3	-90	0.16	1.9	73*
CCCCN(CC)C(=O)CSc1nc2ccccc2c(=O)n1CC1COc2ccccc2O1 (stereo unspecified)	0.5	74*	-2.2	0.3	47
